Among the data in PubChem BioAssay (NCI) are growth values, retold here.

Common to all, as to test: NCI-60 one-dose screen, 48 h (100 = growth as untreated, 0 = no growth, -100 = all killed)
For one experiment, the system named is SR leukemia. To be noted: 10 µM unless noted.
The test system of a further experiment is RPMI-8226 leukemia. To be noted: 10 µM.
The subject of a further experiment is OVCAR-8 ovarian. To be noted: 10 µM unless noted.
A further experiment deals with OVCAR-5 ovarian. As to conditions: 10 µM unless noted.
The next experiment relates to SK-OV-3 ovarian. To be noted: 10 µM.
Another experiment relates to IGROV1 ovarian. As to conditions: 10 µM unless noted.
The test system of a further experiment is OVCAR-3 ovarian. As to conditions: 10 µM unless noted.
Another experiment deals with BT-549 breast. As to conditions: 10 µM unless noted.
The next experiment concerns MDA-MB-435 melanoma. As to conditions: 10 µM unless noted.
A further experiment has as its system SW-620 colon. To be noted: 10 µM unless noted.
The test system of another experiment is MCF7 breast. To be noted: 10 µM unless noted.
A further experiment relates to HCC-2998 colon. As to conditions: 10 µM unless noted.
In another experiment the test system is KM12 colon. As to conditions: 10 µM unless noted.
The subject of the next experiment is OVCAR-4 ovarian. As to conditions: 10 µM unless noted.
For the next experiment, the system named is NCI/ADR-RES ovarian. To be noted: 10 µM unless noted.
For another experiment, the system named is HCT-116 colon. To be noted: 10 µM unless noted.
In another experiment the test system is HS 578T breast. As to conditions: 10 µM unless noted.
A further experiment deals with T-47D breast. To be noted: 10 µM.

SMILES strings stand for the structures. This is part of a sample that, as a whole, favours compounds with a hit. Of some 83,000 tested, about 20% had one in any assay.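 Single-dose data. Exposure time 48 hours. Values below 10 considered active.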 A number with no mark means an inactive call. Activity calls are given as the source filed them.

Turning to `COc1c(Cl)ccc2c(-c3nc4cc(Cl)c(F)cc4s3)cc(=O)oc12`, the growth is 23.2% in the experiment with SR leukemia; 49% with RPMI-8226 leukemia; 62.5% in the experiment on OVCAR-8 ovarian; 96.5% in the experiment with OVCAR-5 ovarian; 104% in the experiment with SK-OV-3 ovarian; -59.8% (active) in the experiment on IGROV1 ovarian. Further, the growth was 75.5% with OVCAR-3 ovarian; 107% in the experiment on BT-549 breast; 102% with MDA-MB-435 melanoma; 90.9% in the experiment with SW-620 colon; 96.2% with MCF7 breast; 108% with HCC-2998 colon. Further, the growth with KM12 colon was 79.4%.

As for `CCCCC/C=C\C/C=C/CCCCCCCCNC(=O)Nc1ccc([N+](=O)[O-])cc1`, the growth in the experiment with SR leukemia was 34.9%; in the experiment with RPMI-8226 leukemia it was 12.8%; in the experiment with OVCAR-8 ovarian it was 52.9%; in the experiment with OVCAR-5 ovarian it was 113%; in the experiment on OVCAR-4 ovarian it was 93%; in the experiment on IGROV1 ovarian, 46.3%. In addition, the growth in the experiment with OVCAR-3 ovarian was 21.3%; in the experiment on NCI/ADR-RES ovarian it was 21.5%; in the experiment with BT-549 breast, 109%; in the experiment on MDA-MB-435 melanoma, 68.3%; in the experiment on SW-620 colon it was 31.6%; in the experiment on MCF7 breast, 103%. Also, the values for the growth in the experiment on HCT-116 colon, in the experiment on HCC-2998 colon and with KM12 colon were 40%, 95.3% and 23.9%, respectively.

`CCCCCCCC/C=C\CCCCCCCCOc1cccc(CC(=O)NCC[N+](C)(C)C)c1`: the growth is 59% in the experiment with SR leukemia; 61.9% in the experiment on RPMI-8226 leukemia; 85.9% with OVCAR-8 ovarian; 51.8% with OVCAR-5 ovarian; 88.6% in the experiment on OVCAR-4 ovarian; 3.34% (active) with IGROV1 ovarian. Besides, the growth in the experiment on OVCAR-3 ovarian is 99.4%; in the experiment on NCI/ADR-RES ovarian, 103%; in the experiment with BT-549 breast, 74.4%; in the experiment with MDA-MB-435 melanoma it was 91.5%; in the experiment on SW-620 colon it was 96.5%; with MCF7 breast it was 90.8%. Moreover, the growth is 75.2% in the experiment with HCT-116 colon, 66.1% in the experiment on HCC-2998 colon and 57.8% in the experiment with KM12 colon.

On to `CCOC(=O)c1c(Cl)c2c(n1Cc1ccc(OC)cc1)-c1oncc1CCC2`, for which the growth is 23.7% in the experiment with SR leukemia; 52.4% in the experiment on RPMI-8226 leukemia; 81.5% with OVCAR-8 ovarian; 90.1% in the experiment on OVCAR-5 ovarian; 105% in the experiment on SK-OV-3 ovarian; 84.4% in the experiment on IGROV1 ovarian. The growth in the experiment on OVCAR-3 ovarian was 102%; in the experiment on HS 578T breast it was 67.4%; in the experiment on NCI/ADR-RES ovarian, 80.6%; in the experiment with T-47D breast it was 83.6%; in the experiment with BT-549 breast, 70.4%; in the experiment with MDA-MB-435 melanoma it was 101%. The growth is 71.1% in the experiment on SW-620 colon; 82.3% in the experiment on MCF7 breast; 62.3% with HCT-116 colon; 66.9% in the experiment on HCC-2998 colon; 96.8% in the experiment on KM12 colon.

With `Oc1ccc(Cl)cc1CNc1nc2ccccc2[nH]1`, the growth is -31.7% (active) in the experiment on SR leukemia; -21.2% (active) with RPMI-8226 leukemia; 42.8% with OVCAR-8 ovarian; 98.9% with OVCAR-5 ovarian; 87.1% in the experiment with SK-OV-3 ovarian; -73.8% (active) in the experiment with OVCAR-3 ovarian. Moreover, the growth was 89% in the experiment with HS 578T breast; 38.6% in the experiment with NCI/ADR-RES ovarian; 96% in the experiment on T-47D breast; 58.4% in the experiment on BT-549 breast; -67.3% (active) in the experiment on MDA-MB-435 melanoma; -48.6% (active) with SW-620 colon. For the same molecule, the growth with MCF7 breast is 18%; in the experiment on HCT-116 colon, 12.3%; in the experiment on HCC-2998 colon, 59.3%; with KM12 colon, 13.2%.

Turning to `Cc1ccc(NS(=O)(=O)c2ccc(-c3cnc(C4CC4)o3)cc2)cc1`, the growth in the experiment with SR leukemia is 33.8%; in the experiment with RPMI-8226 leukemia, 37.6%; with OVCAR-8 ovarian, 49.3%; with OVCAR-5 ovarian it was 48.8%; with OVCAR-4 ovarian it was 59%; in the experiment on IGROV1 ovarian, 39.8%. For the same molecule, the growth in the experiment on OVCAR-3 ovarian is -2% (active); with HS 578T breast it was -2.93% (active); in the experiment with NCI/ADR-RES ovarian, 8.09% (active); in the experiment on BT-549 breast it was 40.4%; in the experiment on MDA-MB-435 melanoma it was -3.14% (active); with SW-620 colon, 12.4%. In addition, the growth is 11.8% in the experiment with HCT-116 colon, 69.2% with HCC-2998 colon and 20.5% in the experiment with KM12 colon.

`COc1ccc(/C=N/NC(=O)c2cnn(CC(O)Cc3ccccc3)c2N)cc1OC1CCCC1` (stereo not given): the growth in the experiment on SR leukemia is 88.7%; with RPMI-8226 leukemia, 55.4%; in the experiment with OVCAR-8 ovarian, 78.6%; in the experiment on OVCAR-5 ovarian it was 102%; in the experiment with OVCAR-4 ovarian, 75.8%; in the experiment on IGROV1 ovarian, 105%. The growth with OVCAR-3 ovarian was 102%; in the experiment with HS 578T breast, 79%; with BT-549 breast it was 75.7%; in the experiment with MDA-MB-435 melanoma it was 100%; with SW-620 colon, 98.9%; with MCF7 breast, 83.7%. Also, the growth in the experiment with HCT-116 colon was 90.4%; in the experiment on HCC-2998 colon, 116%; with KM12 colon, 35.2%.

As for `O=C(N/N=C/c1ccc2c(c1)OCO2)c1cnn2c1NC(c1ccccc1)C2` (stereo not given), the growth in the experiment on SR leukemia is 31.6%; with RPMI-8226 leukemia, 76.4%; in the experiment with OVCAR-8 ovarian, 66.8%; in the experiment with OVCAR-5 ovarian, 78.1%; in the experiment with OVCAR-4 ovarian it was 48.9%; with IGROV1 ovarian it was 51.5%. Besides, the growth with OVCAR-3 ovarian was 25.2%; in the experiment on HS 578T breast it was 32.5%; with NCI/ADR-RES ovarian, 55.6%; in the experiment on MDA-MB-435 melanoma, 3.07% (active); in the experiment with SW-620 colon, 43.6%; in the experiment with MCF7 breast it was 33%. The growth with HCT-116 colon was 25.1%; in the experiment with HCC-2998 colon it was 45.3%; in the experiment on KM12 colon it was 21.3%.

Regarding `CN1CCN(c2ccc3nc(-c4ccc5nc(-c6ccc(C(F)(F)F)cc6)[nH]c5c4)[nH]c3c2)CC1`, the growth with SR leukemia was -18.5% (active); with RPMI-8226 leukemia, -9.04% (active); in the experiment on OVCAR-8 ovarian it was 65.5%; with OVCAR-5 ovarian, 110%; with IGROV1 ovarian it was 71.2%; in the experiment on OVCAR-3 ovarian, -17.3% (active). In addition, the growth in the experiment with HS 578T breast was 26.4%; in the experiment with NCI/ADR-RES ovarian, 102%; in the experiment with T-47D breast, 57.9%; with BT-549 breast it was 84.6%; in the experiment on MDA-MB-435 melanoma, 49.8%; in the experiment with SW-620 colon, 1.32% (active). Moreover, the figures for the growth with MCF7 breast, in the experiment on HCT-116 colon and in the experiment with HCC-2998 colon were 4.4% (active), 21.1% and 87.2%, respectively.

Turning to `CN1CCN(CCCn2c3c(sc4ncccc43)c(=O)n3nnc(-c4ccccc4)c23)CC1`, the growth in the experiment on SR leukemia was -25.2% (active); in the experiment with RPMI-8226 leukemia it was 72.5%; in the experiment with OVCAR-8 ovarian, -48.2% (active); with OVCAR-5 ovarian it was 119%; with OVCAR-4 ovarian, -61.4% (active); with OVCAR-3 ovarian, -83.1% (active). Moreover, the growth in the experiment on NCI/ADR-RES ovarian was -28.4% (active); in the experiment on T-47D breast, 113%; in the experiment on BT-549 breast, 93.5%; in the experiment on MDA-MB-435 melanoma, 97.9%; in the experiment on SW-620 colon it was -44.5% (active); in the experiment with MCF7 breast it was -90.6% (active). Moreover, the values for the growth with HCC-2998 colon and in the experiment on KM12 colon were 99.2% and -32.1% (active), respectively.
